Eleven compounds from ChEMBL document CHEMBL3988442, “University of Dundee, Small-Polar-MMV Screening Library” (2021) can be followed below.

Common to all, as to design: scale not given: direction of the effect not stated beside the values
For assay [1], the target named is Protein translocase subunit SecA (Escherichia coli (strain K12)) (UniProt P10408). The experiment in a line: Assay to Identify E. coli SecA ATPase Inhibitors. In kind it is functional. The settings on record: 30 µM.
The target of assay [2] is T1, Ubiquitin-activating enzyme e1, putative (Leishmania donovani (strain BPK282A1)) (UniProt E9BSI1).
T1 sequence (whole entry): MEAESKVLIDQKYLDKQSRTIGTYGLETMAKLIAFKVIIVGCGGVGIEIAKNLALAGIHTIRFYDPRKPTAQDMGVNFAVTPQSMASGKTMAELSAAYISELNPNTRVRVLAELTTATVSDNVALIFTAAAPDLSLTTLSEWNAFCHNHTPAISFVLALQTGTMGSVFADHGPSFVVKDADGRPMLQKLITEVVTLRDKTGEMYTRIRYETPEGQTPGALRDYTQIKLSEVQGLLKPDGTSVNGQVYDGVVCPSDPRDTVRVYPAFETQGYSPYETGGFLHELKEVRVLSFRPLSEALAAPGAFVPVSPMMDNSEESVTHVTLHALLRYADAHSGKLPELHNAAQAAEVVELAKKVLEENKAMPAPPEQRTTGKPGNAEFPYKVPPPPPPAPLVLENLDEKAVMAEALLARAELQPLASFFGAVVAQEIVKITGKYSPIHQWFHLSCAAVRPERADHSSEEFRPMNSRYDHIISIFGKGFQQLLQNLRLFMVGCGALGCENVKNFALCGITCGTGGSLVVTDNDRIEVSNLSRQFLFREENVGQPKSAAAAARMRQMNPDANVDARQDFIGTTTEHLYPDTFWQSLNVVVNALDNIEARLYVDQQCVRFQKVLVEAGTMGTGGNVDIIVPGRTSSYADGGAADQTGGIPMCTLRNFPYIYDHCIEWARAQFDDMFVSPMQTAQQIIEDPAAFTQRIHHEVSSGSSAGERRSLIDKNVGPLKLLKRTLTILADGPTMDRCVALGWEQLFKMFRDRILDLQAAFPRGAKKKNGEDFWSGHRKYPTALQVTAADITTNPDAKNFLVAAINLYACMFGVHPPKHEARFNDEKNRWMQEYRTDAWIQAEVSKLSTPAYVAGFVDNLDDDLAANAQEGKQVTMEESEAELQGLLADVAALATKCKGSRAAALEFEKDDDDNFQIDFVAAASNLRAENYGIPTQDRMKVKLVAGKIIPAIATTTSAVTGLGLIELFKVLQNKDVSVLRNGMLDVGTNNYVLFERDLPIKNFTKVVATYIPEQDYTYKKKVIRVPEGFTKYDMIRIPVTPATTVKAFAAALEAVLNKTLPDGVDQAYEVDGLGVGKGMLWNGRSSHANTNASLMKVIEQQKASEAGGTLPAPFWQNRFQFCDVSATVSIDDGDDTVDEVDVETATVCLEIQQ
The experiment in a line: Leishmania donovani Ubiquitin Activating Enzyme (LdE1). Particulars: 30 µM. The format is functional.

Assay [3] concerns the target AMP-activated protein kinase, AMPK (Homo sapiens) (UniProt P54646+O43741+P54619+Q9UGJ0+Q9Y478+Q13131+Q9UGI9). The experiment in a line: AMP-dependent Kinase enzyme assay. An in vitro enzyme assay that detects ADP turnover that is directly proportional to AMPK activity. This uses naive AMPK that is activated during the assay with MK-8722. The format is functional. The settings on record: 30 µM.

In assay [4] the target is Sialic acid-binding Ig-like lectin 9 (Homo sapiens) (UniProt Q9Y336). The experiment in a line: Hs-Siglec9 ALPHAscreen SOP 20170721. Particulars: 10 µM. For orientation: Alpha assays give light when donor and acceptor beads are brought close together.
In the next assay the test system is Trypanosoma cruzi. The experiment in a line: Trypanosoma cruzi phosphomannomutase and mannose-1-phosphate guanylyltransferase assay. The format is functional. The settings on record: 10 µM.
Assay [5] has as its target T2, Arginase-2, mitochondrial (Homo sapiens) (UniProt P78540).
T2 sequence (whole entry): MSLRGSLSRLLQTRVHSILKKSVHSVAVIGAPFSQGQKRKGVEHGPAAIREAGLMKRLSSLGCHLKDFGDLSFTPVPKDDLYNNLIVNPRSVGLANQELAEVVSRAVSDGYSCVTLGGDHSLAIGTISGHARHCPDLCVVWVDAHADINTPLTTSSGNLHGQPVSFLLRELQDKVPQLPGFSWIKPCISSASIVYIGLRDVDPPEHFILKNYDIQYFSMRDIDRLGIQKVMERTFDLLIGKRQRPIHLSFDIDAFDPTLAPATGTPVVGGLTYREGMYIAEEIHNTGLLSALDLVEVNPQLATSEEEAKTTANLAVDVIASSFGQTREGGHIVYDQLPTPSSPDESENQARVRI
The experiment in a line: in vitro enzyme assay to detect the production of urea directly proportional to the activity of Arginase II. Further: in the data most compounds retested in dose-response had high values. In kind it is functional. The settings on record: 33.3 µM.

Assay [6] deals with T3, Proteasome subunit beta (Trypanosoma cruzi) (UniProt O96673).
T3 sequence (whole entry): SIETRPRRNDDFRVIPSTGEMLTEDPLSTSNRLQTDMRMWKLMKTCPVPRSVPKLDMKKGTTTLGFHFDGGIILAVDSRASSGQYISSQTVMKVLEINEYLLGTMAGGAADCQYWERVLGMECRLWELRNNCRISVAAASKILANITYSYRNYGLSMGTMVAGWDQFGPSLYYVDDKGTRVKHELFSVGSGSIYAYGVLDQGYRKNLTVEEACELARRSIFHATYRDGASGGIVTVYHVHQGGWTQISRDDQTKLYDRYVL
The experiment in a line: Trypanosoma cruzi proteasome chymotrypsin-like activity (TcProtChymo) assay. Further: in the data most compounds retested in dose-response had high values. In kind it is functional. The settings on record: 9.37 µM.

The species entered for the next assay is Homo sapiens. The experiment in a line: To identify inhibition of the IFN signalling (Jak-Stat) pathway via expression of an eGFP reporter gene under the control of an IFN-stimulated response element (ISRE) containing MxA promoter. The format is functional. The settings on record: 30 µM. A general note: A reporter such as luciferase makes a cellular process visible.

The target of assay [7] is T4, Tyrosyl-tRNA synthetase, putative (Trypanosoma cruzi (strain CL Brener)) (UniProt Q4DSP6).
T4 sequence (whole entry): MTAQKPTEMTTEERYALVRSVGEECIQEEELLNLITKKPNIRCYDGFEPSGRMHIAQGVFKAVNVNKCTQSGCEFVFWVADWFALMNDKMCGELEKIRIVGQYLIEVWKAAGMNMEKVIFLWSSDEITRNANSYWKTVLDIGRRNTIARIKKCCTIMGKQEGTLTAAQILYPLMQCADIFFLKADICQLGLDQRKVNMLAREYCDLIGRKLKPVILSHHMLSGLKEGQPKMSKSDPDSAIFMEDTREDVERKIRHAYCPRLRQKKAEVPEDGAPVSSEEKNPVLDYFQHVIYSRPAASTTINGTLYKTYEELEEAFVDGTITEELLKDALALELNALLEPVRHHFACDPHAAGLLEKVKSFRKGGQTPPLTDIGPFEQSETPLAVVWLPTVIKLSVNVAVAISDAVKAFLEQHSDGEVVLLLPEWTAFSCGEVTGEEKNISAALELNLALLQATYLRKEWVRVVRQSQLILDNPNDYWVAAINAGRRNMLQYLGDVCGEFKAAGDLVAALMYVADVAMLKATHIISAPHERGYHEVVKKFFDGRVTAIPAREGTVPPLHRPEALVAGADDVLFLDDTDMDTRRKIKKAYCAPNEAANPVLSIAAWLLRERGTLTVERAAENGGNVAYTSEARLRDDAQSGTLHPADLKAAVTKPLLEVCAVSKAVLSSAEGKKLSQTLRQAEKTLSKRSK
The experiment in a line: Trypanosoma cruzi tyrosyl tRNA synthetase (TcYRS) _High Tyrosine SOP. Further: in the data most compounds retested in dose-response had high values. In kind it is functional. Particulars: 30 µM.

Assay [8] has as its target T4, Tyrosyl-tRNA synthetase, putative (Trypanosoma cruzi (strain CL Brener)). The experiment in a line: Trypanosoma cruzi tyrosyl tRNA synthetase (TcYRS) SOP. Particulars: 30 µM. In kind it is functional.
The target of assay [9] is Chromo domain-containing protein 1 (Saccharomyces cerevisiae (strain ATCC 204508 / S288c) (Baker's yeast)) (UniProt P32657). The experiment in a line: ScCHD-1 Enzyme Inhibition Assay. Further: in the data most compounds retested in dose-response had high values. The settings on record: 30 µM. The format is functional.

For some of these results: Measured potencies and affinities stand elsewhere.

Sequence of Protein translocase subunit SecA (Escherichia coli (strain K12)) (P10408 whole entry): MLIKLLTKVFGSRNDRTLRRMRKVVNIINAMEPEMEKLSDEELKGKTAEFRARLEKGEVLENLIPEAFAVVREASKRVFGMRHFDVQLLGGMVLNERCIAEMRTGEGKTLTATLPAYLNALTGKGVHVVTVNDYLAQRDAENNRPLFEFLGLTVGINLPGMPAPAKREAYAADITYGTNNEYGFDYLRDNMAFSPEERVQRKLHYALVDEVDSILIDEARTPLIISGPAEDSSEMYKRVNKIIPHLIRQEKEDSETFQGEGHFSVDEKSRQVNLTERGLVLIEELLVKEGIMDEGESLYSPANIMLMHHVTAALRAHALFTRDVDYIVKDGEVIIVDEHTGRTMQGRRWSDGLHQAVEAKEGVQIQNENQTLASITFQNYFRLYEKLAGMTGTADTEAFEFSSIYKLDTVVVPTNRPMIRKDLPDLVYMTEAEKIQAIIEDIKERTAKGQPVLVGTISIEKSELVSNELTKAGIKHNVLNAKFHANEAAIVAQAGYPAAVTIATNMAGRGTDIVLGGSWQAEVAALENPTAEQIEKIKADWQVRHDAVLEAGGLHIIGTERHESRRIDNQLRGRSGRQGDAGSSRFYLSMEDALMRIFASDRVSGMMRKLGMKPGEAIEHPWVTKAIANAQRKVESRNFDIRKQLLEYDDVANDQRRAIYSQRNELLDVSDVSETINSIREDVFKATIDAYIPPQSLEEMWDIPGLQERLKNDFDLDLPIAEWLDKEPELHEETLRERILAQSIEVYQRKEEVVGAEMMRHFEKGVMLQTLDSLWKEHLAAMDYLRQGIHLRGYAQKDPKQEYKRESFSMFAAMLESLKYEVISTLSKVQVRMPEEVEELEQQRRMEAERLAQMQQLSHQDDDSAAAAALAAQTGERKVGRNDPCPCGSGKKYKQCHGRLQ
Sequence of Chromo domain-containing protein 1 (Saccharomyces cerevisiae (strain ATCC 204508 / S288c) (Baker's yeast)) (P32657 whole entry, the tested form may be a part): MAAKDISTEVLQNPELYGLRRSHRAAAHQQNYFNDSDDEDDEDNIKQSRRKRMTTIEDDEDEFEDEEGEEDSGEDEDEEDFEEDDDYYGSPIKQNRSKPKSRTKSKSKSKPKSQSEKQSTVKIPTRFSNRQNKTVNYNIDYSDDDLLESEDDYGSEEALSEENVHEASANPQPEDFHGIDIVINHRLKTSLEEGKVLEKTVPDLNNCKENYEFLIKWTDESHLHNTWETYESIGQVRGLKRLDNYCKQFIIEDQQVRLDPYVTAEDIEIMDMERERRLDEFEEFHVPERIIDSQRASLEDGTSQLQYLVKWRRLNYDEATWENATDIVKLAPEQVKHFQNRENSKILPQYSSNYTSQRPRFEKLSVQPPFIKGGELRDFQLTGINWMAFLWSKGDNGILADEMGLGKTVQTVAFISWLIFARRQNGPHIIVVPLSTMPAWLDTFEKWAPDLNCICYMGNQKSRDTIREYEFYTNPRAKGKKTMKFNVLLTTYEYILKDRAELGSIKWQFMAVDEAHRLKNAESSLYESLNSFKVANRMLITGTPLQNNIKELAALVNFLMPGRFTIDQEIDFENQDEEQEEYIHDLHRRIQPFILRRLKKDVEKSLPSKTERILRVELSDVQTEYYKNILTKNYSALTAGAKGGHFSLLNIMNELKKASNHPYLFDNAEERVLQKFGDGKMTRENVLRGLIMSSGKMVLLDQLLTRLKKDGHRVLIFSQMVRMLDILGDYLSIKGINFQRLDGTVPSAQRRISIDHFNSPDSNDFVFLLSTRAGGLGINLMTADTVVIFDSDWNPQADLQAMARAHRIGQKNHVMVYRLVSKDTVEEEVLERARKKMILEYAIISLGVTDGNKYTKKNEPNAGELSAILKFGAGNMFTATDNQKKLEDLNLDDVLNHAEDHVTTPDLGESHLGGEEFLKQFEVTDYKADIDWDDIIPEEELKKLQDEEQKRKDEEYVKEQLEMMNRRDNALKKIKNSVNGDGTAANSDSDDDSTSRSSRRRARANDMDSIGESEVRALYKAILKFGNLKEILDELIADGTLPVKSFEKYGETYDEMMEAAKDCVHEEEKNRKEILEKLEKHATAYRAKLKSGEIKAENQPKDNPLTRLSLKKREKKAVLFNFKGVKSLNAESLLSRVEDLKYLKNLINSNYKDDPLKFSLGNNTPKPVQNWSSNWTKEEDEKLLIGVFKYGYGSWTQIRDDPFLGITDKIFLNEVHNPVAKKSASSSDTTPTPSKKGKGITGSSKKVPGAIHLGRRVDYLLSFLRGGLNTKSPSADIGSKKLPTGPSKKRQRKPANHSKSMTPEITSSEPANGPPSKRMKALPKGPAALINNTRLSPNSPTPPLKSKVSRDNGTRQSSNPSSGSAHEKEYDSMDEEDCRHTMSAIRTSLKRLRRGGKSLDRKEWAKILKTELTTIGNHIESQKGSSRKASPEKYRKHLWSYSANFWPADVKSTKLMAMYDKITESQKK
Sequence of Sialic acid-binding Ig-like lectin 9 (Homo sapiens) (Q9Y336 whole entry): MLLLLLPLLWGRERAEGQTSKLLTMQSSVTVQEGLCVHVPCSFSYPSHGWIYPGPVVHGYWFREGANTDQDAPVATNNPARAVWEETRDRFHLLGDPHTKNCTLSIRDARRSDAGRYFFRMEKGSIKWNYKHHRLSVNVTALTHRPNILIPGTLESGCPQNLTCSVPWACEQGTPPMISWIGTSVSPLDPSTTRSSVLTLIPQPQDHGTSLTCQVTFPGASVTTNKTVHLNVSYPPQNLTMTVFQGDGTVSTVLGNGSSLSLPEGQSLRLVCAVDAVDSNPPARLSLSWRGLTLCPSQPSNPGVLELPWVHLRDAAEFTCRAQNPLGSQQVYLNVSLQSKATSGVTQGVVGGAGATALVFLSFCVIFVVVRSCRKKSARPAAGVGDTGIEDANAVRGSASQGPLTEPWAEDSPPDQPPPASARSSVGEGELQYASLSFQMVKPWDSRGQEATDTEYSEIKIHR

On to `O=C(C1SCCc2sccc21)N1CCC(O)CC1` (stereo unspecified), for which the Percent Effect in assay [1] is -4.42%; in [2], -5.41%; in assay [3] it was 2.06%; in [4] it was 0.929%; in the assay on Trypanosoma cruzi, -6.25%; in assay [5] it was 0.833%. Moreover, the Percent Effect was 6.34% in assay [6]; 5.86% in the assay listed under Homo sapiens; 5.94% in assay [7]; 1.22% in assay [8]; 1.03% in assay [9].
For the compound `O=C(NCCCN1CCOCC1)c1cc(-c2ccc3c(c2)CCO3)n[nH]1`, the Percent Effect in [1] is -5.47%; in [2], -20%; in assay [3], -0.583%; in assay [4], 0.426%; with Trypanosoma cruzi, 2.36%; in assay [5], -15%. For the same compound, the Percent Effect in assay [6] is 12.2%; in the assay filed under Homo sapiens, -4.93%; in assay [7], 1.06%; in assay [8], -2.56%; in assay [9], -5.21%.
Turning to `CN(Cc1nccn1CC(F)(F)F)C(=O)c1cccc(C#N)c1`, the Percent Effect in [1] was -3.37%; in assay [2], -2.63%; in assay [3], 6.05%; in assay [4] it was 3.82%; in the assay with Trypanosoma cruzi it was -3.21%; in assay [5] it was -4.73%. In addition, the Percent Effect in assay [6] was 3.74%; in the assay filed under Homo sapiens, -14.9%; in assay [7] it was 3.19%; in assay [8], 5.2%; in assay [9] it was 13.6%.
Consider `O=C(c1ccc(-n2ccnc2)nc1)N1CCCC(n2cccn2)C1` (stereo unspecified), for which the Percent Effect in assay [1] is -0.548%; in [2], 7.89%; in assay [3] it was -2.37%; in [4], 3.05%; in the assay with Trypanosoma cruzi, -2.63%; in assay [5], 7.28%. In addition, the Percent Effect is -0.501% in assay [6]; 15.7% in the assay listed under Homo sapiens; 5.39% in assay [7]; 9.76% in assay [8]; 0.587% in assay [9].
In the case of `CN(C)CCN1CCC2(CC1)CN(c1cccnc1)C(=O)CO2`, the Percent Effect in [1] is -2.58%; in [2], 10.8%; in assay [3], 0.668%; in [4], -8.57%; in the assay with Trypanosoma cruzi it was -5.18%; in [5] it was 2.23%. Moreover, the Percent Effect is 24.4% in [6]; 12.1% in the assay filed under Homo sapiens; 4.32% in assay [7]; 10.3% in assay [8]; -2.65% in assay [9].
Regarding `CN(C)C(=O)c1nc2c(s1)CCN(C(=O)c1ccc(Cl)cc1)CC2`, the Percent Effect was -2.69% in [1]; 18.7% in assay [2]; -9.31% in assay [3]; -1.54% in [4]; 2.7% in the assay with Trypanosoma cruzi; -29.6% in assay [5]. Further, the Percent Effect was 10.4% in assay [6]; -8.27% in the assay filed under Homo sapiens; 9.38% in assay [7]; 30% in assay [8]; -12.2% in assay [9].
On to `Cc1ncsc1C(=O)NCCSCc1cccs1`, for which the Percent Effect is -1.5% in assay [1]; 2.7% in assay [2]; -1.07% in assay [3]; 13.7% in assay [4]; 3.44% in the assay on Trypanosoma cruzi; -3.14% in [5]. Moreover, the Percent Effect in assay [6] is 7.9%; in the assay listed under Homo sapiens it was 16.5%; in [7], 0%; in [8], 11%; in assay [9], -5.27%.
Turning to `O=C(NCC(O)CN1CCc2ccccc2C1)Nc1cccnc1` (stereo unspecified), the Percent Effect in [1] was -4.38%; in assay [2], 13%; in assay [3] it was 3.15%; in [4], 3.21%; with Trypanosoma cruzi, 0.294%; in assay [5], 3.58%. Besides, the Percent Effect is 11.2% in [6]; 14.5% in the assay filed under Homo sapiens; 1.91% in assay [7]; -25.9% in assay [8]; -11.5% in assay [9].
For `CN(Cc1ccc(F)cc1)C(=O)NCC1(N2CCOCC2)CCSC1` (stereo unspecified), the Percent Effect in assay [1] is 2.92%; in assay [2], 16.2%; in assay [3] it was -0.11%; in [4], 22.3%; with Trypanosoma cruzi, 2.12%; in [5], 1.43%. Also, the Percent Effect was 15.9% in [6]; 14.5% in the assay listed under Homo sapiens; 3.7% in assay [7]; 17.1% in assay [8]; -8.64% in assay [9].
For `CC(NC(=O)Nc1cccnc1N1CCCC1)c1nncn1C` (stereo unspecified), the Percent Effect in assay [1] was -3.96%; in assay [2], 5.41%; in assay [3] it was -24%; in assay [4] it was 2.82%; in the assay with Trypanosoma cruzi, 7.45%; in [5], -2.81%. For the same compound, the Percent Effect in [6] is -0.901%; in the assay listed under Homo sapiens, 23.6%; in [7], 5.42%; in [8], 16.1%; in [9], -9.41%.
Regarding `O=C(c1nn(-c2ccccc2F)cc1O)N1CCCC1`, the Percent Effect in assay [1] was -5%; in [2], -10.8%; in assay [3], -2.23%; in assay [4] it was 3.15%; with Trypanosoma cruzi, -3.62%; in assay [5], -0.185%. Also, the Percent Effect in [6] is -6.1%; in the assay filed under Homo sapiens, 5.03%; in [7], -6.93%; in assay [8], -8.54%; in assay [9] it was 4.21%.
